Sampled rows, rich in hits. Any-hit rate of the full collection: about 12%.
JMJD2A Tudor – qHTS Assay for Inhibitors of JMJD2A-Tudor Domain. Lysine-specific demethylase 4A (Homo sapiens), O75164. AlphaScreen JMJD2A-Tudor / H3K4me3 peptide binding. Potency, µM (highest dose often 114 µM), without a hit: at the top dose activity change, negative = inhibition, usual class: inhibitors. actives 4.4% (n = 390,000). AID 504339, 2011; further: on the % scale 0 is the no-effect control and ±100 the full control effect; nearly all actives have a fitted effect of over 50% in size
G9a block – qHTS Assay for Inhibitors of Histone Lysine Methyltransferase G9a. Histone-lysine N-methyltransferase EHMT2 (Homo sapiens), Q96KQ7. G9a H3K9 monomethylation, AlphaScreen, 2 h. Potency, µM (titrated, usually from 102 µM), for inactives: at the top dose activity, negative = inhibition, most hits filed as inhibitors. actives 8.8% (n = 350,000); further: on the % scale 0 is the no-effect control and ±100 the full control effect; nearly all actives have a fitted effect of over 75% in size
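Using a bead-based AlphaScreen, monomethylated H3K9 product from 2 h room-temperature reactions (G9a 20 nM, peptide 500 nM, SAM 20 uM) was detected with 0.5 ug/mL rabbit anti-H3K9me1 antibody.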
Sfp PPTase inh – qHTS Assay for Inhibitors of Bacillus subtilis Sfp phosphopantetheinyl transferase (PPTase). 4'-phosphopantetheinyl transferase ffp (Bacillus subtilis), Q9F4F7. actives 3.5% (n = 310,000). Potency, µM, without a hit: largest response in the series, negative = inhibition, hits mostly inhibitors. AID 1490, 2009. Biochemical Sfp PPTase activity, qHTS;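 further: the enzyme is Sfp with the accession as filed and its product quenches rhodamine fluorescence; 0% = enzyme reaction without inhibitor and -100% = no enzyme wells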
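Reaction rates are the 30-min fluorescence difference (ex 525, em 598 nm) in wells containing 15 nM Sfp, 5 uM rhodamine-CoA and 12.5 uM BHQ-2-YbbR at pH 7.6 with 10 mM MgCl2.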
HP1b chromo inh – HTS for Inhibitors of HP1-beta Chromodomain Interactions with Methylated Histone Tails; Chromobox protein homolog 1 (Homo sapiens), P83916; AlphaScreen HP1-beta / biotin-H3K9me3 peptide binding; Potency, µM (top dose mostly 114 µM), for inactives: top-dose activity change, negative = inhibition, actives largely listed as inhibitors; actives 0.56% (n = 390,000); further: nearly all actives have a fitted effect of over 70% in size
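Compound inhibition of the preformed complex between 50 nM HP1-beta and 50 nM biotinylated H3K9me3 peptide was read by AlphaScreen. Buffer was PBS pH 7.4 with 0.01% Tween-20. Incubations ran 30 min at room temperature, with 10 ug/mL donor/acceptor beads.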
BAZ2B block – qHTS Assay for Inhibitors of BAZ2B; Bromodomain adjacent to zinc finger domain protein 2B (Homo sapiens), Q9UIF8; AlphaScreen BAZ2B-H3K14Ac peptide displacement; Potency, µM (titrated, usually from 114 µM), without a hit: at the top dose activity change, negative = inhibition, actives largely listed as inhibitors; actives 4.4% (n = 360,000); AID 504333, 2011; further: on the % scale 0 is the no-effect control and ±100 the full control effect; nearly all actives have a fitted effect of over 60% in size
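Complex of BAZ2B and biotin-H3K14Ac (50 nM apiece) forms over 30 min at RT, then faces library compounds up to 110 uM for another 30 min; AlphaScreen beads added, 20 min dark incubation, luminescence read.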
PLK1 PBD block – qHTS for Inhibitors of PLK1-PDB (polo-like kinase 1 - polo-box domain): Primary Screen. Potency, µM, inactives show max response, negative = inhibition, most hits filed as inhibitors. AID 720504, 2013. Plk1 PBD binding of FITC phosphopeptide, fluorescence polarization. actives 2.8% (n = 360,000). Serine/threonine-protein kinase PLK1 (Homo sapiens), P53350; further: series mostly up to about 57 µM; on the % scale 0 is the no-effect control and ±100 the full control effect; nearly all actives have a fitted effect of over 65% in size
The depositor's hits bear a star; [ ] = another dose, or the depositor's remark. The call rests on the fitted dose curve; in most records, active means well fitted curve in the direction sought with a large enough effect; inconclusive means small, poorly fitted or top-dose-only effect, or another doubt; inactive means no such curve, though single readings can be large; an effect the other way counts as inactive or inconclusive. Potency means the concentration at half of the fitted maximal effect.

For CC(C)(C)NC(=O)C[C@H]1C[C@H](C(=O)N2CCOCC2)[C@@]2(C)c3[nH]c4ccc(Cl)cc4c3CCN2C1=O the results were JMJD2A Tudor -23%, HP1b chromo inh 16% and PLK1 PBD block -6%.
Screening C=CCNC(=O)N1CCc2nc(-c3ccccc3)c3c(c2C1)CO[C@@H](C)C3 returned Sfp PPTase inh 12%.
For CC(C)(C)C(=O)Nc1ccc(N=Nc2ccccc2)cc1 the results were JMJD2A Tudor -31%, G9a block 2%, Sfp PPTase inh -6%, HP1b chromo inh 9%, BAZ2B block -4% and PLK1 PBD block -1%.
Screening CC1CN(c2cc(=O)n(-c3ccccc3)c(=O)[nH]2)CC(C)O1 (stereo not given) returned JMJD2A Tudor 1%, G9a block 40µM*, Sfp PPTase inh 6%, HP1b chromo inh 10%, BAZ2B block 10% and PLK1 PBD block 0%.
For O=C(Oc1ccc(C(=S)N2CCOCC2)cc1)c1cccc([N+](=O)[O-])c1 the results were JMJD2A Tudor -9%, G9a block 22µM*, Sfp PPTase inh inconclusive, HP1b chromo inh -22%, BAZ2B block -29% and PLK1 PBD block inconclusive.
COC(=O)c1ccc(CSc2nc3ccccc3c(=O)n2Cc2ccco2)o1 was read as JMJD2A Tudor -35%, G9a block 40µM*, Sfp PPTase inh 16%, HP1b chromo inh 8%, BAZ2B block -5% and PLK1 PBD block -11%.
Screening O=C(CC1CCCCC1)NCCOc1ccccc1 returned JMJD2A Tudor 50µM*, G9a block 9%[59 µM], Sfp PPTase inh 4%, HP1b chromo inh 17%, BAZ2B block -2% and PLK1 PBD block 27µM*.
`Cn1nccc1C(=O)NC(=S)Nc1cc(Cl)cc(Cl)c1` gave JMJD2A Tudor 22µM*, G9a block inconclusive, Sfp PPTase inh -82%, HP1b chromo inh -7%, BAZ2B block -16% and PLK1 PBD block inconclusive.
`O=C1CN=C(Nc2ccccc2Cl)N1Cc1ccc2c(c1)OCO2` gave JMJD2A Tudor 89µM*, G9a block inconclusive, Sfp PPTase inh 9%, HP1b chromo inh 70%, BAZ2B block -8% and PLK1 PBD block -28%.
`Cc1cn(C)c(CC(=O)N2CCN(c3ccccc3F)CC2)c1C(=O)O` gave JMJD2A Tudor -11%, G9a block -3%[59 µM], HP1b chromo inh 17% and BAZ2B block -5%.
Cc1ccc(-c2nc(Nc3cccc(C)c3)sc2CC(=O)O)cc1 was read as JMJD2A Tudor inconclusive, Sfp PPTase inh 20µM*, HP1b chromo inh -9%, BAZ2B block -16% and PLK1 PBD block inconclusive.
`CC(OC(=O)C1CC1)C(=O)Nc1ccc([N+](=O)[O-])cc1Cl` (stereo not given) gave JMJD2A Tudor -20%, G9a block -2%, Sfp PPTase inh 18%, HP1b chromo inh -4%, BAZ2B block -10% and PLK1 PBD block -11%.
For CC1CCCC(C)N1CC(O)COc1c(F)cc(Br)cc1F (stereo not given) the results were JMJD2A Tudor 8%[11.4 µM], G9a block -25%, Sfp PPTase inh 16%, HP1b chromo inh 18%, BAZ2B block -7% and PLK1 PBD block 21µM*.
O=C(O)c1cccc(-n2sc3ccccc3c2=O)c1 was read as JMJD2A Tudor 2.8µM*, G9a block 7%[0.501 µM], HP1b chromo inh 73%, BAZ2B block 8.9µM* and PLK1 PBD block 1.2µM*.
For Cc1ccc(S(N)(=O)=O)cc1NC(=O)C(c1ccccc1)c1ccccc1 the results were JMJD2A Tudor -17%, Sfp PPTase inh 8%, HP1b chromo inh 32%, BAZ2B block -5% and PLK1 PBD block -8%.
`O=C(Nc1nnc(-c2ccco2)o1)c1ccc(N2C(=O)CCC2=O)cc1` gave JMJD2A Tudor 28µM*, G9a block -26%, Sfp PPTase inh 79µM*, HP1b chromo inh 27%, BAZ2B block 18µM* and PLK1 PBD block -7%.
`CCOc1ccc(C(c2c(NC(=O)c3ccccc3)sc(C)c2C)N2CCN(CCO)CC2)cc1` (stereo not given) gave JMJD2A Tudor inconclusive, G9a block inconclusive, Sfp PPTase inh -17%, HP1b chromo inh -13%, BAZ2B block inconclusive and PLK1 PBD block -1%.
For COc1ccc(CNc2cc(C)nc3ccc(OC)cc23)cc1 the results were JMJD2A Tudor -26%, G9a block 35µM*, Sfp PPTase inh -27%, HP1b chromo inh 3%, BAZ2B block -38% and PLK1 PBD block 0%.
For Cc1c(NC(=O)C(=O)/C=C(\O)c2ccc(Cl)cc2)c(=O)n(-c2ccccc2)n1C the results were JMJD2A Tudor 13µM*, G9a block -18%[59 µM], Sfp PPTase inh -1%, HP1b chromo inh -1%, BAZ2B block inconclusive and PLK1 PBD block 0%.
`CCOC(=O)C1(C)Oc2ccccc2C(c2ccc(OC)cc2)=C1C(=O)OC` (stereo not given) gave JMJD2A Tudor 17%, G9a block 37%, Sfp PPTase inh -18%, HP1b chromo inh 65% and PLK1 PBD block -5%.
For CCSCc1nnc(SCC(=O)c2ccc(OC)cc2)n1C the results were JMJD2A Tudor 50µM*, G9a block inconclusive, Sfp PPTase inh -23%, HP1b chromo inh 2%, BAZ2B block 0% and PLK1 PBD block -11%.
`COc1cccc(N2CCN(C(=O)c3ccc(CS(=O)c4ccc(Cl)cc4)o3)CC2)c1` (stereo not given) gave JMJD2A Tudor -35%, G9a block -20%, Sfp PPTase inh 2%, HP1b chromo inh -4%[57 µM], BAZ2B block inconclusive and PLK1 PBD block -17%.
For COc1ccc(C2=C(C)C(=O)N(Cc3ccc(C(=O)NCc4cccc(C)c4)cc3)S2(=O)=O)cc1 the results were JMJD2A Tudor -12%, G9a block 36%[59 µM], HP1b chromo inh -12% and BAZ2B block 3%.
N#Cc1nc(COc2ccccc2F)oc1NCc1ccc(F)cc1 was read as JMJD2A Tudor -30%, G9a block 35µM*, Sfp PPTase inh 30%, HP1b chromo inh -8%, BAZ2B block inconclusive and PLK1 PBD block -6%.
